“And” between values parts separate entries of the source, which are not always exact repeats. Equal values may be shown once. Inconclusive results are not listed. Entries that show only a call come without a potency. The source holds several records for some structures; these can differ, active in one and inactive in another. The source made the active and inactive calls. The call rests on the fitted dose curve; in most records, active means well fitted curve in the direction sought with a large enough effect in the repeat runs; inconclusive means weak or mixed curves; inactive means no such curve, though single readings can be large; an effect the other way counts as inactive or inconclusive.
Tests used:
[1] = target: Cytochrome P450 2D6 (Homo sapiens) (UniProt P10635); experiment: Cytochrome P450 Family 2 Subfamily D Member 6 (CYP2D6) small molecule antagonists: luciferase reporter qHTS assay (AID 1671196); further: nearly all actives have a fitted effect of over 50% in size; further: potency means the concentration at half of the fitted maximal effect
Outline: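 Luminescence (RLU), read 20 min after detection reagent, indicated CYP2D6 conversion of proluciferin to luciferin during a 1 h NADPH-dependent reaction at room temperature.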

[2] = target: Cytochrome P450 2C19 (Homo sapiens) (UniProt P33261); experiment: Cytochrome P450 Family 2 Subfamily C Member 19 (CYP2C19) small molecule antagonists: luciferase reporter qHTS assay (AID 1671197); further: nearly all actives have a fitted effect of over 65% in size; further: potency means the concentration at half of the fitted maximal effect
Outline: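 Inhibition of CYP2C19 was scored from loss of luminescence in a P450-Glo proluciferin substrate assay, NADPH-started and run 1 h at 37C, with ketoconazole as positive control.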

[3] = target: Cytochrome P450 2C9 (Homo sapiens) (UniProt P11712); experiment: Cytochrome P450 Family 2 Subfamily C Member 9 (CYP2C9) small molecule antagonists: luciferase reporter qHTS assay (AID 1671198); further: nearly all actives have a fitted effect of over 50% in size; further: potency means the concentration at half of the fitted maximal effect
Outline: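 P450-Glo proluciferin substrate with CYP2C9 enzyme; 10 min RT preincubation, then NADPH regeneration 1 h at 37C; luciferin detection reagent 20 min RT, luminescence in relative luminescence units.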

[4] = target: Cytochrome P450 1A2 (Homo sapiens) (UniProt P05177); experiment: Cytochrome P450 Family 1 Subfamily A Member 2 (CYP1A2) small molecule antagonists: luciferase reporter qHTS assay (AID 1671199); further: nearly all actives have a fitted effect of over 50% in size; further: potency means the concentration at half of the fitted maximal effect
Outline: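 CYP1A2 turnover of a luminogenic substrate was quantified after 1 h with NADPH regeneration at room temperature. Furafylline served as positive control.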

[5] = target: Voltage-gated inwardly rectifying potassium channel KCNH2 (Homo sapiens) (UniProt Q12809); experiment: Human Ether-a-go-go-Related Gene (hERG) channel small molecule antagonists: fluorescence cell-based qHTS assay (AID 1671200); further: nearly all actives have a fitted effect of over 50% in size; further: potency means the concentration at half of the fitted maximal effect
Outline: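 Quantitative HTS in hERG-U2OS cells: thallium entry through the channel reports activity, read as continuous 480/540 nm fluorescence over 2 min after stimulus addition.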

[6] = target: Cytochrome P450 3A4 (Homo sapiens) (UniProt P08684); experiment: Cytochrome P450 Family 3 Subfamily A Member 4 (CYP3A4) small molecule antagonists: luciferase reporter qHTS assay (AID 1671201)
Outline: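 Inhibition of CYP3A4 is measured as loss of light: the enzyme converts a proluciferin substrate to luciferin, detected luminescently. Reaction ran 1 h at room temperature with NADPH regeneration after a 10 min compound preincubation.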

Sequence of Cytochrome P450 2D6 (Homo sapiens) (P10635 whole entry, looked up): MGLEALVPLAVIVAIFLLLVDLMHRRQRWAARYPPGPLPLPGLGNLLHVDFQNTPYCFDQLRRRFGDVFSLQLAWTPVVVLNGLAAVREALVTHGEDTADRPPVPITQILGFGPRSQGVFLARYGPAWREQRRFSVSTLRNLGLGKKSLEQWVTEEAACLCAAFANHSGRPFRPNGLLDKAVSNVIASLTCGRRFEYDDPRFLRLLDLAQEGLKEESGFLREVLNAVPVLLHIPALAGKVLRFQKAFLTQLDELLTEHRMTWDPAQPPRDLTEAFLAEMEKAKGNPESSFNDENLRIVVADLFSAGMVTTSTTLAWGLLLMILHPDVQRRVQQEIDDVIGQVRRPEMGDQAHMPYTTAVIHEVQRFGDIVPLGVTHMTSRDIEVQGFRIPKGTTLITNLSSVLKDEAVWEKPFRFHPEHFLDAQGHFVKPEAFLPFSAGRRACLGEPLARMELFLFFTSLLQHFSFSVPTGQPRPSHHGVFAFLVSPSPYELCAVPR
Sequence of Cytochrome P450 2C9 (Homo sapiens) (P11712 whole entry, looked up): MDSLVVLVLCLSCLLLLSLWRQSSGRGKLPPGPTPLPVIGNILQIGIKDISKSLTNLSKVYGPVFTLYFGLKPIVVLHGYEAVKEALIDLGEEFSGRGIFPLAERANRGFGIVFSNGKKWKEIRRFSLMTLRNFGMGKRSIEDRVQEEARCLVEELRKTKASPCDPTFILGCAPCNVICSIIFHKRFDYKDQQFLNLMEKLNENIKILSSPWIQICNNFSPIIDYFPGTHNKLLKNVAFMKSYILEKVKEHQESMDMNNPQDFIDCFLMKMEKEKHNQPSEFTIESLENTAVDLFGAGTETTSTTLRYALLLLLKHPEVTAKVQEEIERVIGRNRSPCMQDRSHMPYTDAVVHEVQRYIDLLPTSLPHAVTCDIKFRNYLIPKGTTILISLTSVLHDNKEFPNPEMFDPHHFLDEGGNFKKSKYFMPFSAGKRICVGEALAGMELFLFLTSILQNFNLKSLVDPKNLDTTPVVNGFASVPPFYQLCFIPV
Sequence of Cytochrome P450 3A4 (Homo sapiens) (P08684 whole entry, looked up): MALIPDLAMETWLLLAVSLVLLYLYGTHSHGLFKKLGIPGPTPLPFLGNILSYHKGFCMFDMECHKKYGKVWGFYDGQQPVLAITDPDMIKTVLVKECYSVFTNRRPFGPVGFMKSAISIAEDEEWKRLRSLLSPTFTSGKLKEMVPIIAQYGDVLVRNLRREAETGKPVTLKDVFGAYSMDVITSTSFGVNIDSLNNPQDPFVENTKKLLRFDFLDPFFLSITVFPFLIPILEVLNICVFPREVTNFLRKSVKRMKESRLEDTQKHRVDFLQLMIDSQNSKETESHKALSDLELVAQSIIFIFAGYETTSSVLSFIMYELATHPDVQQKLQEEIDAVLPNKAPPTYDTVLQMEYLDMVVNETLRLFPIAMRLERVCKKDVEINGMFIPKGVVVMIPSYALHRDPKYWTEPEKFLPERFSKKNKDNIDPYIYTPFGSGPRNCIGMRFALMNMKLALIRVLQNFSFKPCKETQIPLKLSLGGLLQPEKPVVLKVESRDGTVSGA
Sequence of Cytochrome P450 2C19 (Homo sapiens) (P33261 whole entry, looked up): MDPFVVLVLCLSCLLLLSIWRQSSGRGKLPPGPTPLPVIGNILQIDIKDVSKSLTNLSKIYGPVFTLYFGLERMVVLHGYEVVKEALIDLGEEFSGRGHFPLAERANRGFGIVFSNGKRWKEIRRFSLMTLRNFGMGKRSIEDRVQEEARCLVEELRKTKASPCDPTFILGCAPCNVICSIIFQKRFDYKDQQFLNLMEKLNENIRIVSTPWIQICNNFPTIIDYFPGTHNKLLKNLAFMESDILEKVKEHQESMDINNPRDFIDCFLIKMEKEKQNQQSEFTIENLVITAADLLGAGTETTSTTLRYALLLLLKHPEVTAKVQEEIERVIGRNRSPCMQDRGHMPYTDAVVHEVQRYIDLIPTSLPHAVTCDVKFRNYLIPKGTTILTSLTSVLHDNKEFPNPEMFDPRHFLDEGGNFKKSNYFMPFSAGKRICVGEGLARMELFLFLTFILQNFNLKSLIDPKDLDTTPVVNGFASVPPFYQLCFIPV
Sequence of Cytochrome P450 1A2 (Homo sapiens) (P05177 whole entry, looked up): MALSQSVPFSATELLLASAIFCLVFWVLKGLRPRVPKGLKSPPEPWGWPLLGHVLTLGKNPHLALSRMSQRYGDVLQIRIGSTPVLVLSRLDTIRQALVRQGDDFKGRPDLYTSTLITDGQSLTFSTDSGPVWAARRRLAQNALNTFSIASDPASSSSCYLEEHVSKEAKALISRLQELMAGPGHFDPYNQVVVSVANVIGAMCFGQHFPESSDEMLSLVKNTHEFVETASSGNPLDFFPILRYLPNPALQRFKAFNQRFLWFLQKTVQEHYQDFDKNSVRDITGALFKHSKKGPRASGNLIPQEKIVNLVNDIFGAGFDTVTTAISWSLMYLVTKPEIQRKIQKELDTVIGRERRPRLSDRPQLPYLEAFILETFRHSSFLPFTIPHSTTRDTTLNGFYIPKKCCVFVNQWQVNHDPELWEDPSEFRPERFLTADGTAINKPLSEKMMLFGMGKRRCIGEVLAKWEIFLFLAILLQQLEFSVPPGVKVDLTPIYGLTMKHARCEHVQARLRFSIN
Sequence of Voltage-gated inwardly rectifying potassium channel KCNH2 (Homo sapiens) (Q12809 whole entry, looked up): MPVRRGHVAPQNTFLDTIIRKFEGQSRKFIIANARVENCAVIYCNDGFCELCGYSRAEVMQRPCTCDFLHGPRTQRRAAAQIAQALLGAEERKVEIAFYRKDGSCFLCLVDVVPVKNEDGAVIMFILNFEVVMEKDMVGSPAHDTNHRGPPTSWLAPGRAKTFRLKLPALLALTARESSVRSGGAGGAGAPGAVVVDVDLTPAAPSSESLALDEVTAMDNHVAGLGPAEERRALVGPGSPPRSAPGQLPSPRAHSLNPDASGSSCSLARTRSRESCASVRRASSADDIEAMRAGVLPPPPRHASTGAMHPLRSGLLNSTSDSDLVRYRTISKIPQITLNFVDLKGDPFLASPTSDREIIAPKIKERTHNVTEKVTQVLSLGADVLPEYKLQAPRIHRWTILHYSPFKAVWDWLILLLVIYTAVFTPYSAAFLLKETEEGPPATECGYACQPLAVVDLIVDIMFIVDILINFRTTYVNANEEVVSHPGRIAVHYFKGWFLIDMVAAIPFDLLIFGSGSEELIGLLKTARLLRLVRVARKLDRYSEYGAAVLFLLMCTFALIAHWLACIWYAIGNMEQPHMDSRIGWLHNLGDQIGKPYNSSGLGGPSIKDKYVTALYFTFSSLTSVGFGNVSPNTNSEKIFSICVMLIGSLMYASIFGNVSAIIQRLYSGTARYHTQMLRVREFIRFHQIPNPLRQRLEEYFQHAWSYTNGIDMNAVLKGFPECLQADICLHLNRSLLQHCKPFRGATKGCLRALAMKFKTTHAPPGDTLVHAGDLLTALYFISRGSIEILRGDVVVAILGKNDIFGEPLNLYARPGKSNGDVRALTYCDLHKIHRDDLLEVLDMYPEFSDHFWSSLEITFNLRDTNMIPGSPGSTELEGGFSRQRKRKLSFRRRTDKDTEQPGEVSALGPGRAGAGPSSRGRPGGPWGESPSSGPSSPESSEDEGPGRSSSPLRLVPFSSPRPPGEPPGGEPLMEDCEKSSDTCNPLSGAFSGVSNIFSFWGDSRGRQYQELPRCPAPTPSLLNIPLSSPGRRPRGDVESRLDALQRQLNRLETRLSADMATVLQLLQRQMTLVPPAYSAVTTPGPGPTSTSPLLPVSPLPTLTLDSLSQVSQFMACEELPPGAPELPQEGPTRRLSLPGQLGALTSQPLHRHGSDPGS

Row | Compound | Potency [1] | Potency [2] | Potency [3] | Potency [4] | Potency [5] | Potency [6]
1 | COc1cc(C(=O)N2CCCCCCC2)cc(OC)c1OC | inactive | 21.9 µM (active) | inactive | inactive | inactive | 
2 | CN(C)CCCNCCCN(C)C | 20 µM (active) | inactive | inactive | inactive |  | 
3 | O=C(O)CNC(=O)c1ccc([N+](=O)[O-])cc1 | inactive | inactive | inactive | inactive | inactive | inactive
4 | NC(=O)Nc1ccccc1 | inactive | inactive | inactive | inactive | inactive | inactive
5 | CCCN1CCCC[C@H]1C(=O)Nc1c(C)cccc1C | 4.9 µM (active) | inactive | inactive | inactive | inactive | 
6 | C[C@@H]1CCN(C(=O)[C@H](CCCN=C(N)N)NS(=O)(=O)c2cccc3c2NC[C@H](C)C3)[C@@H](C(=O)O)C1 | inactive | inactive | inactive | inactive |  | 
7 | CC(C)CNCC(C)C | inactive | inactive | inactive | inactive | inactive | inactive
8 | C=CCOCC(CC)(CO)COCC=C | inactive | 3.99 µM (active) | 25.2 µM (active) | 28.3 µM (active) |  | 
9 | Cn1cc(S(C)=O)c(=O)c2ccc(F)cc21 (centres undefined) | inactive | inactive | inactive | inactive | inactive | inactive
10 | CCCCCCCCCCCCCCCCC | inactive | inactive | inactive | 12.6 µM (active) | inactive | inactive
11 | Cc1cc2c(cc1S(N)(=O)=O)S(=O)(=O)CCC2 | inactive | inactive | inactive | inactive | inactive | inactive
12 | CCOC(=O)Nc1ccc(NCc2ccc(F)cc2)nc1N | 3.09 µM (active) | 11 µM (active) | 6.17 µM (active) | inactive |  | 
13 | Cc1cnc(NS(=O)(=O)c2ccc(N)cc2)nc1 | inactive | inactive | inactive | inactive | inactive | inactive
14 | CC(C)(c1ccc(O)cc1)c1ccc(O)cc1 | inactive and 64.4 µM (active) | inactive | 35.2 µM (active) and 28.8 µM (active) | inactive and 57.4 µM (active) | inactive | 
15 | OC[C@]1(O)OC[C@@H](O)[C@H](O)[C@@H]1O | inactive | inactive | inactive | inactive | inactive | inactive
16 | C=C[Si](OC(=C)C)(OC(=C)C)OC(=C)C | inactive | 39.9 µM (active) | inactive | inactive | inactive | 
17 | CCOC(=O)c1ccc(C)cc1 | inactive | inactive | inactive | inactive | inactive | inactive
18 | CCC(=O)OC(C)c1ccccc1 (centres undefined) | inactive | inactive | inactive | inactive | inactive | inactive
19 | Cc1[nH]c(=O)c(C#N)cc1-c1ccc2nccn2c1 | inactive | inactive | inactive | inactive | inactive | inactive
20 | N[C@H]1CN(c2c(F)cc3c(=O)c(C(=O)O)cn(C4C[C@H]4F)c3c2Cl)CC12CC2 (some centres undefined) | inactive | inactive | inactive | inactive | inactive | 
21 | CCCC(=O)O[C@]1(C(=O)CO)CC[C@H]2[C@@H]3CCC4=CC(=O)CC[C@]4(C)[C@H]3[C@@H](O)C[C@@]21C | inactive | inactive | inactive | inactive | inactive | 
22 | CC1(C)C(O)C(C)(C)C1O (centres undefined) | inactive | inactive | inactive | inactive | inactive | inactive
23 | c1cnc(N2CCN(Cc3ccc4c(c3)OCO4)CC2)nc1 | 1.23 µM (active) | 3.47 µM (active) | 15.5 µM (active) | 4.07 µM (active) | inactive | 

Row | Compound | Potency [1] | Potency [2] | Potency [3] | Potency [4] | Potency [5] | Potency [6]
24 | CC(C)(C)c1ccc(O)c(O)c1 | 23.8 µM (active) | inactive | 61.5 µM (active) | 41.1 µM (active) | inactive | inactive
25 | COC(=O)c1ccc(C)cc1C1=NC(C)(C(C)C)C(=O)N1 (centres undefined) | inactive | inactive | inactive | inactive | inactive | 
26 | C1CN(CCOCCN2CCOCC2)CCO1 | inactive | inactive | inactive | inactive | inactive | inactive
27 | Nc1cc(=O)[nH]c(N)n1 | inactive | inactive | inactive | inactive | inactive | inactive
28 | C1OCOCO1 | inactive | inactive | inactive | inactive | inactive | inactive
29 | O=C(CCCN1CCN(c2ccccn2)CC1)c1ccc(F)cc1 | 11 µM (active) | 34.7 µM (active) | 7.76 µM (active) | inactive | 6.74 µM (active) | inactive
30 | CN(C)CCCSc1ccccc1NC(=O)/C=C/c1ccccc1 | 0.389 µM (active) | 38.9 µM (active) | inactive | inactive | inactive | inactive
31 | CCOC(=O)[C@H](CCc1ccccc1)N[C@@H](C)C(=O)N1[C@H](C(=O)O)C[C@@H]2CCC[C@@H]21 | inactive | inactive | inactive | inactive | inactive | 
32 | Cc1c(NC(C)C)c(=O)n(-c2ccccc2)n1C | inactive | inactive | inactive | 28.8 µM (active) | inactive | inactive
33 | CC(C)(CC(=O)O)C(=O)O | inactive | 70.3 µM (active) | inactive | 12.5 µM (active) | inactive | inactive
34 | NS(=O)(=O)c1cc(C(=O)NN2C[C@H]3[C@H]4CCC(C4)[C@H]3C2)ccc1Cl | inactive | inactive | inactive | inactive | inactive | 
35 | COc1nc(N)nc2c1ncn2[C@@H]1O[C@H](CO)[C@@H](O)[C@@H]1O | inactive | inactive | inactive | 24.5 µM (active) | inactive | inactive
36 | COCCCOCCCOC | inactive | inactive | inactive | inactive | inactive | inactive
37 | CCCCCOC(=O)CCCCC | inactive | inactive | inactive | inactive | inactive | inactive
38 | CCOC(=O)CCC(C)=O | inactive | inactive | inactive | inactive | inactive | inactive
39 | O=c1n(CCO)c(=O)n(CCO)c(=O)n1CCO | inactive | inactive | inactive | inactive | inactive | inactive
40 | FC1(F)C(F)(F)C(F)(F)C2(F)C(F)(F)C(F)(F)C(F)(F)C(F)(F)C2(F)C1(F)F (centres undefined) | inactive | inactive | inactive | inactive | inactive | inactive
41 | CCCCCCOC(=O)CCCCC(=O)OCCCCCC | inactive | inactive | 31.7 µM (active) | inactive | inactive | inactive
42 | COC(=O)CC(C)=O | inactive | inactive | inactive | inactive | inactive | inactive
43 | NS(=O)(=O)c1cc(C(=O)O)cc(N2CCCC2)c1Oc1ccccc1 | inactive | inactive | inactive | inactive | inactive | inactive
44 | CC(C)(C)c1nnc(NS(=O)(=O)c2ccccc2)s1 | inactive | inactive | 27.5 µM (active) | inactive | inactive | inactive
45 | NS(=O)(=O)c1ccc(C(=O)O)cc1 | inactive | inactive | inactive | inactive | inactive | inactive
46 | CC(C)NCC(O)c1ccc(NS(C)(=O)=O)cc1 (centres undefined) | 36 µM (active) | inactive | inactive | inactive | 22.1 µM (active) | inactive

Row | Compound | Potency [1] | Potency [2] | Potency [3] | Potency [4] | Potency [5] | Potency [6]
47 | CO[Si](CCCOCC1CO1)(OC)OC (centres undefined) | inactive | inactive | inactive | inactive | inactive | inactive
48 | CCOC(=O)C(=O)OCC | 31.7 µM (active) | inactive | inactive | inactive | inactive | inactive
49 | CC(C)(O)C#CC(C)(C)O | inactive | inactive | inactive | inactive | inactive | inactive
50 | COc1ccc2c(c1)CCCC2=O | inactive | inactive | inactive | 13.8 µM (active) | inactive | inactive
51 | CN1CCC(=C2c3ccccc3CC(=O)c3sccc32)CC1 | 2.45 µM (active) | 34.7 µM (active) | inactive | inactive | inactive | inactive
52 | C=CCS(=O)(=O)O | inactive | inactive | inactive | inactive | inactive | inactive
53 | Cc1sccc1Br | inactive | inactive | inactive | inactive | inactive | inactive
54 | O=C[C@H](O)[C@@H](O)[C@H](O)[C@H](O)CO | inactive | inactive | inactive | inactive | inactive | inactive
55 | C[N+](C)(C)CCCCCC[N+](C)(C)C | inactive | inactive | inactive | inactive | inactive | inactive
56 | CN1CC(=O)NC1=N | inactive | inactive | inactive | inactive | inactive | inactive
57 | CCO/C([O-])=N/c1c[n+](N2CCOCC2)no1 | inactive | inactive | inactive | inactive | inactive | inactive
58 | NC(=O)c1ccc(N)cc1 | inactive | inactive | inactive | inactive | inactive | inactive
59 | CCCCCSCCCCC | inactive | inactive | inactive | inactive | inactive | inactive
60 | Nc1nc2c(ncn2COC(CO)CO)c(=O)[nH]1 | inactive | inactive | inactive | inactive | inactive | inactive
61 | COc1c(N2C[C@@H]3CCCN[C@@H]3C2)c(F)cc2c(=O)c(C(=O)O)cn(C3CC3)c12 | inactive | inactive | inactive | inactive | inactive | inactive
62 | NS(=O)(=O)c1ccccc1Cl | inactive | inactive | inactive | inactive | inactive | inactive
63 | CC(C)(C)NCCNC(C)(C)C | inactive | 35.6 µM (active) | inactive | inactive | inactive | inactive
64 | O=C1OC(=O)C2CCCCC12 (centres undefined) | inactive | inactive | inactive | inactive | inactive | inactive
65 | CCN(CC)CCNC(=O)c1cc(S(C)(=O)=O)ccc1OC | 12.3 µM (active) | inactive | inactive | inactive | inactive | inactive
66 | CCN1CCC[C@H]1CNC(=O)c1cc(S(N)(=O)=O)ccc1OC | 15.5 µM (active) | inactive | inactive | inactive | inactive | inactive
67 | CCOC(=O)c1cccc(N)c1 | inactive | inactive | inactive | 5.75 µM (active) | inactive | inactive

From PubChem BioAssay (Tox21)
